Records with an inconclusive call do not appear. Unmarked numbers belong to inactive results. Calls follow the shape of the dose curve; as a rule, active = well fitted cell-killing curve with a large enough effect; inconclusive = small, poorly fitted or top-dose-only effect, or effect the other way; inactive = flat fitted curve, though single readings scatter.
Each compound was assayed on C33A (assay: Primary qHTS to identify gynecologic anti-cancer compounds using libraries of approved drugs and bioactive compounds (AID 1345084; also: nearly all actives have a fitted effect of over 55% in size)). Details: Gynecologic cancer cell panel viability, ATPlite luminescence, 48 h; series mostly up to 57.5 µM; activity change, negative = cytotoxicity: at the top concentration.
Procedure, shortened: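 48 h compound exposure at 37 C, 5% CO2; five-point qHTS. ATPlite luminescence readout of cell ATP.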
% is scaled to controls: 0 for no effect and ±100 for the full control effect.

Structure (SMILES)	activity change, negative = cytotoxicity
N#Cc1ccc(C2CCCc3cncn32)cc1 (stereo unspecified)	-12.6% [at 25.3 µM]
C[C@@H]1O[C@@H](O[C@@H]2[C@@H](O)[C@H](O[C@@H]3[C@@H](O)[C@@H](O)[C@H](O[C@H]4[C@H](OC(=O)[C@]56CCC(C)(C)C[C@H]5C5=CCC7[C@@]8(C)C[C@H](O)[C@H](O[C@@H]9O[C@H](C(=O)O)[C@@H](O)[C@H](O)[C@H]9O)[C@@](C)(CO)C8[C@H](O)C[C@@]7(C)[C@]5(C)C[C@H]6O)O[C@@H](CO)[C@@H]4O)O[C@H]3C)OC[C@H]2O)[C@H](O)[C@H](O)[C@H]1O (stereo partly specified)	7.96% [at 6.55 µM]
C=C1C2CCC3C(CCC4[C@@]3(C)CCC[C@@]4(C)C(=O)O)(C2)[C@@H]1OC(=O)/C(C)=C\C (stereo partly specified)	9.81% [at 25.3 µM]
O=C(O)c1cccc(C(=O)CCC2OC(n3cnc4c(=O)[nH]cnc43)C(O)C2O)c1 (stereo unspecified)	-8.34% [at 25.3 µM]
CC1(CO)CCCC2(C)C1C(OC(=O)c1ccccc1)CC1C(=O)OCC12O (stereo unspecified)	-3.29% [at 38.5 µM]
CC1C2=CC(=O)OC2(O)CC2C1C(O)CC1C(C)(CO)CCCC21C (stereo unspecified)	4.14% [at 38.5 µM]
COc1cc2c(cc1OC)N1C(=O)C[C@@]34C=CC[N@+]5([O-])CC[C@H]2[C@H](CC3)[C@@]145	8.45% [at 38.5 µM]
CCCN1CCC[C@@H](c2cccc(S(C)(=O)=O)c2)C1	4.06%
CC1CCC2(C(=O)OC3OC(CO)C(O)C(O)C3O)CCC3(C)C(=CCC4C5(C)CCC(O)C(C)(CO)C5CCC43C)C2C1(C)O (stereo unspecified)	9.87% [at 25.3 µM]
COc1ccc(Oc2c(Cl)cnn(C3c4ccccc4-c4ccccc43)c2=O)cc1	-1.16%
Cc1nnc(-c2sc(NC(=O)[C@H](C(C)C)n3c(=O)[nH]c4ccccc4c3=O)nc2C)o1	13.2%

— PubChem BioAssay (NCATS)
